Assay outcomes as filed in PubChem.
Compounds with a hit are over-represented: about 31% of the library has one in this group of screens.
CYP2C9 inhib: human CYP2C9 inhibition. actives 20% (n = 96,000). P11712. CYP2C9 Supersomes, luciferin-H conversion, luminescence. inhibition, % at 5 µM;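 active = blocking of liver enzyme CYP2C9 beyond about 50% at 5 µM, limit read from the data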
Target sequence (P11712 whole entry, looked up): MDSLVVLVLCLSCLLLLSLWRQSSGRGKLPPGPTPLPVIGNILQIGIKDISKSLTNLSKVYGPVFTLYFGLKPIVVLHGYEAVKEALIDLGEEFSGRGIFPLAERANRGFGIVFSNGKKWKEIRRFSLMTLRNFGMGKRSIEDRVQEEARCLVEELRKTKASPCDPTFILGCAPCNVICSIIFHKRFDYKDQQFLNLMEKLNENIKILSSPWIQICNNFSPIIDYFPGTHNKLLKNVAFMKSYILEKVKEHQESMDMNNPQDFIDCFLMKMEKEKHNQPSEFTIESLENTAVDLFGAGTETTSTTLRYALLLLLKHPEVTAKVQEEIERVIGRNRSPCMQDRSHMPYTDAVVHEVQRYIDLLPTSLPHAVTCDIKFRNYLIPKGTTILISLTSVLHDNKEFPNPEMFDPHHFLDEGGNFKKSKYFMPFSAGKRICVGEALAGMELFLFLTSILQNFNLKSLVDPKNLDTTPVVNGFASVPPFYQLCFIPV
CYP2C19 act: activators of human cytochrome P450 2C19; P33261; recombinant CYP2C19, luciferin-H EGE luminescence; stronger effect = higher value; 0 = fully inhibited enzyme, 1 = untreated enzyme; activation factor at 5 µM; 96,000 tested, under 10 active; AID 1025;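 active = activation factor of at least 2 at 5 µM in the primary screen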
CYP2C19 inhib: blocks human cytochrome P450 2C19; actives 21% (n = 96,000); AID 778; CYP2C19 Supersomes, luciferin-H EGE luminescence, 30 min; inhibition, % at 5 µM;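 active = CYP2C19 inhibition above a set limit at 5 µM in the primary screen, cut at about 50% in these data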
CYP2C9 activ: activators of human CYP2C9 | P11712 | recombinant CYP2C9, luciferin-H conversion, luminescence; stronger effect = higher value; factor 1 = untreated enzyme, 0 = blocked | activation factor at 5 µM | actives 1.4% (n = 96,000) | AID 1024;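 active = activation factor of 2 or more for CYP2C9 at a 5 µM dose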
PLAP act: activators of human placental alkaline phosphatase. P05187. purified PLAP enzyme, luminescent substrate read-out; stronger effect = higher value. activation fold at 20 µM. actives 1.2% (n = 96,000). AID 696; in the data active = activation fold above about 2
Numbers stand for hits.

How did Cc1nc(-c2ccccc2)sc1C(=O)CSc1ccc(Br)cc1 do in these assays?
CYP2C9 inhib: 85; CYP2C19 act: inactive; CYP2C19 inhib: inactive; CYP2C9 activ: inactive; PLAP act: inactive

What do the screens show for `COc1ccc(S(=O)(=O)N2CCCC2C(=O)Nc2nccs2)cc1` (centres undefined)?
CYP2C9 inhib: inactive; CYP2C19 act: inactive; CYP2C19 inhib: inactive; CYP2C9 activ: inactive; PLAP act: inactive

Results for CC(Oc1ccc(Cl)cc1Cl)C(=O)NCc1ccncc1 (centres undefined) ?
CYP2C9 inhib: 97.9; CYP2C19 act: inactive; CYP2C19 inhib: 100.4; CYP2C9 activ: inactive; PLAP act: inactive

How did Cc1nc(SCC(O)CO)c([N+](=O)[O-])[nH]1 (centres undefined) do in these assays?
CYP2C9 inhib: inactive; CYP2C19 act: inactive; CYP2C19 inhib: inactive; CYP2C9 activ: inactive; PLAP act: inactive

How did CCCCSc1nc(C)cc(C)c1S(=O)(=O)c1ccccc1C do in these assays?
CYP2C9 inhib: inactive; CYP2C19 act: inactive; CYP2C19 inhib: 75; CYP2C9 activ: inactive; PLAP act: inactive

Results for c1ccc(Cc2nnc3sc(-c4ccco4)nn23)cc1 ?
CYP2C9 inhib: inactive; CYP2C19 act: inactive; CYP2C19 inhib: 91; CYP2C9 activ: inactive; PLAP act: inactive

What do the screens show for `COc1ccc(C)cc1NC(=O)C1CCCN(S(=O)(=O)c2cnc[nH]2)C1` (centres undefined)?
CYP2C9 inhib: 62.1; CYP2C19 act: inactive; CYP2C19 inhib: 64.2; CYP2C9 activ: inactive; PLAP act: inactive

Results for Cc1ccc(C(=O)O)cc1S(=O)(=O)N1CCOCC1 ?
CYP2C9 inhib: inactive; CYP2C19 act: inactive; CYP2C19 inhib: inactive; CYP2C9 activ: inactive; PLAP act: inactive

How did CCOC(=O)CCc1c(C)c2ccc(OCC(=O)OC(C)C)cc2oc1=O do in these assays?
CYP2C9 inhib: inactive; CYP2C19 act: inactive; CYP2C19 inhib: inactive; CYP2C9 activ: inactive; PLAP act: inactive

What do the screens show for `Cc1ccc(NC(=O)C2=C(O)c3sccc3N(C)S2(=O)=O)cc1`?
CYP2C9 inhib: 64; CYP2C19 act: inactive; CYP2C19 inhib: inactive; CYP2C9 activ: inactive; PLAP act: inactive

What do the screens show for `CSc1nnc(-c2cccc(C)c2)n1N`?
CYP2C9 inhib: inactive; CYP2C19 act: inactive; CYP2C19 inhib: inactive; CYP2C9 activ: inactive; PLAP act: inactive

What do the screens show for `Nc1nc(N)nc(-c2ccccn2)n1`?
CYP2C9 inhib: inactive; CYP2C19 act: inactive; CYP2C19 inhib: inactive; CYP2C9 activ: inactive; PLAP act: inactive

How did Nc1ncnc2nc(SCCc3ccccc3)[nH]c12 do in these assays?
CYP2C9 inhib: inactive; CYP2C19 act: inactive; CYP2C19 inhib: inactive; CYP2C9 activ: inactive; PLAP act: 2

How did O=C(CS(=O)(=O)c1cccc(C(F)(F)F)c1)Nc1ccccc1Cl do in these assays?
CYP2C9 inhib: inactive; CYP2C19 act: inactive; CYP2C19 inhib: 60; CYP2C9 activ: inactive; PLAP act: inactive

Results for Cc1onc(-c2ccccc2Cl)c1C(=O)Nc1ccccc1C(N)=O ?
CYP2C9 inhib: inactive; CYP2C19 act: inactive; CYP2C19 inhib: 56; CYP2C9 activ: inactive; PLAP act: inactive

How did COc1ccccc1NC(=O)C1CCCN(S(=O)(=O)c2cccc3nsnc23)C1 (centres undefined) do in these assays?
CYP2C9 inhib: 71.1; CYP2C19 act: inactive; CYP2C19 inhib: 71.6; CYP2C9 activ: inactive; PLAP act: inactive

How did CCC1(CC)C(=O)C(C)(C)C(=O)OC1c1cccs1 (centres undefined) do in these assays?
CYP2C9 inhib: inactive; CYP2C19 act: inactive; CYP2C19 inhib: 96.2; CYP2C9 activ: inactive; PLAP act: inactive

Results for CSc1nc(=O)n2cccc(C)c2n1 ?
CYP2C9 inhib: inactive; CYP2C19 act: inactive; CYP2C19 inhib: inactive; CYP2C9 activ: inactive; PLAP act: inactive

Results for CCOC(=O)c1cnn(-c2nc3sc4c(c3c(=O)[nH]2)CCCC4)c1N ?
CYP2C9 inhib: inactive; CYP2C19 act: inactive; CYP2C19 inhib: inactive; CYP2C9 activ: inactive; PLAP act: inactive

What do the screens show for `CCCCCC(=O)N1CCN(CCN=CC2=C(O)CC(c3ccc(OC)c(OC)c3)CC2=O)CC1` (centres undefined)?
CYP2C9 inhib: 64; CYP2C19 act: inactive; CYP2C19 inhib: inactive; CYP2C9 activ: inactive; PLAP act: inactive

Results for COc1ccccc1C1CC(=O)Nc2cc3c(cc21)OCCO3 (centres undefined) ?
CYP2C9 inhib: 74; CYP2C19 act: inactive; CYP2C19 inhib: inactive; CYP2C9 activ: inactive; PLAP act: inactive

What do the screens show for `O=C(Nc1ccc(SC(F)F)cc1)c1ccc2nccnc2c1`?
CYP2C9 inhib: inactive; CYP2C19 act: inactive; CYP2C19 inhib: inactive; CYP2C9 activ: inactive; PLAP act: inactive

How did CCn1c(C)csc1=NC(=O)c1ccccc1 do in these assays?
CYP2C9 inhib: inactive; CYP2C19 act: inactive; CYP2C19 inhib: inactive; CYP2C9 activ: inactive; PLAP act: inactive

How did CC(C)C1N(S(=O)(=O)c2ccccc2)CCN1S(=O)(=O)c1ccccc1 do in these assays?
CYP2C9 inhib: 99.5; CYP2C19 act: inactive; CYP2C19 inhib: 100.0; CYP2C9 activ: inactive; PLAP act: inactive

What do the screens show for `COc1ccc(N2C(=O)CC(N3CCN(S(=O)(=O)c4c(F)cccc4F)CC3)C2=O)cc1OC` (centres undefined)?
CYP2C9 inhib: inactive; CYP2C19 act: inactive; CYP2C19 inhib: inactive; CYP2C9 activ: inactive; PLAP act: inactive

Results for Cc1cc(Cl)ccc1OCC(=O)N/N=C1\CCCc2ccccc21 ?
CYP2C9 inhib: inactive; CYP2C19 act: inactive; CYP2C19 inhib: inactive; CYP2C9 activ: inactive; PLAP act: inactive

Results for COc1ccc(C(=O)N2CCN(Cc3ccccc3C)CC2)cc1OC ?
CYP2C9 inhib: inactive; CYP2C19 act: inactive; CYP2C19 inhib: inactive; CYP2C9 activ: inactive; PLAP act: inactive

What do the screens show for `CCOC(=O)C1CCN(C=Nc2cc(C)on2)CC1`?
CYP2C9 inhib: inactive; CYP2C19 act: inactive; CYP2C19 inhib: inactive; CYP2C9 activ: inactive; PLAP act: inactive

How did O=C(NCC1CCCO1)c1ccc(CS(=O)(=O)c2c(Cl)cccc2Cl)o1 (centres undefined) do in these assays?
CYP2C9 inhib: inactive; CYP2C19 act: inactive; CYP2C19 inhib: 53.8; CYP2C9 activ: inactive; PLAP act: inactive

What do the screens show for `CCCCCC(=O)NC(=S)Nc1ccccc1C(=O)OC`?
CYP2C9 inhib: inactive; CYP2C19 act: inactive; CYP2C19 inhib: inactive; CYP2C9 activ: inactive; PLAP act: inactive

What do the screens show for `CCN(CC)S(=O)(=O)c1ccc(OC)c(NC(=O)CSc2ccccc2)c1`?
CYP2C9 inhib: 89; CYP2C19 act: inactive; CYP2C19 inhib: inactive; CYP2C9 activ: inactive; PLAP act: inactive

How did Cc1ccc2c(C)c(C(=O)Nc3cccnc3)oc2c1 do in these assays?
CYP2C9 inhib: 52.5; CYP2C19 act: inactive; CYP2C19 inhib: inactive; CYP2C9 activ: inactive; PLAP act: inactive

How did Cc1cccc(NC(=O)CN2C(=O)N/C(=C/c3cc(C)n(C(C)C)c3C)C2=O)c1 do in these assays?
CYP2C9 inhib: 71; CYP2C19 act: inactive; CYP2C19 inhib: inactive; CYP2C9 activ: inactive; PLAP act: inactive
